# Reference: PubChem BioAssay (NCATS)
# Records with an inconclusive call do not appear. Entries that show only a call come without a potency. The source made the active and inactive calls. Unless noted, calls follow the shape of the dose curve; as a rule, active = well fitted curve in the direction sought with a large enough effect; inconclusive = small, poorly fitted or top-dose-only effect, or another doubt; inactive = no such curve, though single readings can be large; an effect the other way counts as inactive or inconclusive. Bridge positions count the residues as written; N and C are the ends. Square brackets hold non-standard residues; d marks the D form. Peptide text beside a SMILES is read from it. * marks the point of attachment. Ileψ(thiazoline)Cys = CC[C@H](C)[C@H](N)C1=N[C@H](C(=O)*)CS1; d(aIle) = CC[C@H](C)[C@@H](N)C(=O)O; dOrn = NCCC[C@@H](N)C(=O)O
# Assays:
# [1] = AP1 Signaling Pathway (AID 357; active = well fitted curve in either direction with a large enough effect, not every such curve was filed as active;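 also: ME-180 reporter cells stimulated with EGF at its EC50 level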)
# Summary of the method: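 Titration-series screen for positive or negative modulators of EC50 EGF-induced signaling in ME-180 cells carrying an AP-1-driven beta-lactamase reporter. After 5 hours at 37 degrees Celsius, CCF4 460nm/530nm emission ratio gave %Activity; AC50 values derived.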
# [2] = NFAT Signaling Pathway (AID 444; active = well fitted curve in either direction with a large enough effect, not every such curve was filed as active;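 also: carbachol stimulus at about its EC50 of 1 µM final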); settings: Jurkat NFAT-bla M1, carbachol, beta-lactamase ratio, 5 h; at 17.2 µM (top of the series) unless noted
# Summary of the method: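 Read-out: CCF4 FRET ratio (460 nm/530 nm) after 1 h RT dye loading, used for %activity and AC50 from titration series. Cells: Jurkat NFAT-β-lactamase/M1 line, treated with compound plus 1 uM carbachol for 5 h, 37 °C.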
# [3] = Stat Signaling Pathway (AID 446; active = well fitted curve in either direction with a large enough effect, not every such curve was filed as active;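 also: ME-180 cervical cancer cells given 40 pM IL-6 alongside compound; SIE-controlled beta-lactamase reporter measured as 460/530 nm FRET emission ratio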)
# Summary of the method: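 Overnight-plated ME-180 cells bearing a STAT Inducible Element beta-lactamase reporter; 5 h co-exposure to compound and 40 pM IL-6; values normalized to 300 pM IL-6 and 125 nM JAK inhibitor controls.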
# [4] = target: Glucocorticoid receptor (Homo sapiens) (UniProt P04150); assay: GR-GFP Redistribution (AID 450;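 active = compounds whose dose series gives a full or clear partial fitted curve of increased nuclear translocation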; also: potency is read from the fitted curve at half-maximal effect); settings: U2OS GR-GFP nuclear translocation, laser cytometry, 2 h
# [5] = target: Glucocorticoid receptor (Homo sapiens) (UniProt P04150); assay: GR-EFC Redistribution (AID 451; calls by dose curve; also: potency is read from the fitted curve at half-maximal effect); settings: CHO-K1 GR-EFC translocation, beta-gal luminescence, 2 h
# Summary of the method: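 Translocation of GR-ED fusion to nuclear EA restores b-gal, read by luminescence after 1 h room-temperature detection. Engineered CHO-K1 biosensor cells, 1,000/well, exposed 2 h at 37 C to titrations up to 46 uM final.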
# [6] = target: Mitogen-activated protein kinase 10 (Mus musculus) (UniProt Q61831); assay: JNK3 AlphaScreen Assay (AID 530; active = well fitted curve in either direction with a large enough effect, not every such curve was filed as active;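 also: kinase came from lysate of stimulated human HepG2 cells; signal reports phosphorylation of biotinylated GST-cJun 1-79 at Ser73 with 10 µM ATP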)
# Summary of the method: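 qHTS titrations with 15 min compound pre-incubation before adding ATP (10 uM final). Read-out: AlphaScreen of Ser73-phosphorylated biotin-GST-cJun using HepG2 lysate JNK3 activated by IL-1β and TNFα.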
# [7] = target: 3',5'-cyclic-AMP phosphodiesterase 4B (Homo sapiens) (UniProt Q07343); assay: qHTS Assay for Inhibitors of PDE-IV (AID 607; active = well fitted activation curve with a large enough effect in the main read-out, with a control signal flat, not every such curve was filed as active)
# Summary of the method: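 Live HEK293 cells with a modified cyclic nucleotide-gated (CNG) channel report intracellular cAMP via membrane-potential dye fluorescence (ex 535/em 590 nm). Endogenous PDE-IV was targeted. Compounds were tested at up to 22.9 uM final; RO 20-1724 100 uM served as control.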
# [8] = qHTS Assay for Lipid Storage Modulators (AID 1519; calls by dose curve); settings: Drosophila S3 cells, BODIPY lipid droplet/cell ratio, laser cytometry, cells loaded with oleic acid; for activity change, negative = inhibition: at 25.7 µM (top of the series)
# Summary of the method: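 Cells seeded at 5,000 per well were treated with compounds over a concentration series and loaded with oleic acid (400 uM, as added). Lipid droplet fluorescence (488 nm excitation, 500-530 nm channel) was read by laser-scanning cytometry and normalized to 20 uM Triacsin C.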
# [9] = target: Ubiquitin carboxyl-terminal hydrolase 1 (Homo sapiens) (UniProt O94782); assay: Inhibitors of USP1/UAF1: Pilot qHTS (AID 504865);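 also: rhodamine fluorescence freed from ubiquitin-rhodamine substrate followed over time; top concentration of the series differs between compounds; nearly all actives have a fitted effect of over 35% in size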
# Summary of the method: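 Kinetic fluorescence assay: 1nM USP1/UAF1, 15 min compound preincubation, then 150nM Ub-Rho; 480/540 nm.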
# [10] = S16 Schwann cell PMP22 intronic element firefly luciferase assay (AID 624032); also: nearly all actives have a fitted effect of over 30% in size
# Summary of the method: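 Luciferase reporter of PMP22 intronic-element expression in stably transfected S16 rat Schwann cells, read by ONE-Glo luminescence after 24 h compound exposure at 37 C. Activity scaled between DMSO (0%) and positive-control PTC124; concentration-effect curves quality-classified.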
# [11] = qHTS profiling for inhibitors of Plasmodium falciparum proliferation (AID 504749); also: nearly all actives have a fitted effect of over 60% in size; settings: P. falciparum in erythrocytes, SYBR Green DNA, 72 h, at 12.8 µM (top of the series)
# Summary of the method: (§1)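 SYBR Green fluorescence of parasite DNA, read after lysis and overnight dark incubation, measured growth over 72 h in erythrocyte culture at 0.3% parasitemia and 2.5% hematocrit. Data normalised to DMSO and 0.29 uM artemisinin, with plate-drift correction.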
# C2A = assay: as above; settings: P. falciparum in erythrocytes, SYBR Green DNA, 72 h; series mostly up to 12.8 µM
# Summary of the method: as §1
# CP201 = assay: as above; settings: P. falciparum in erythrocytes, SYBR Green DNA, 72 h; series mostly up to 12.8 µM
# Summary of the method: as §1
# CP238 = assay: as above; settings: P. falciparum in erythrocytes, SYBR Green DNA, 72 h; series mostly up to 12.8 µM
# Summary of the method: as §1
# CP250 = assay: as above; settings: P. falciparum in erythrocytes, SYBR Green DNA, 72 h; series mostly up to 12.8 µM
# Summary of the method: as §1
# FAB9 = assay: as above; settings: P. falciparum in erythrocytes, SYBR Green DNA, 72 h; series mostly up to 12.8 µM
# Summary of the method: as §1
# JCK = assay: as above; settings: P. falciparum in erythrocytes, SYBR Green DNA, 72 h; series mostly up to 12.8 µM
# Summary of the method: as §1
# PC49 = assay: as above; settings: P. falciparum in erythrocytes, SYBR Green DNA, 72 h; series mostly up to 12.8 µM
# Summary of the method: as §1
# [12] = target: ATP-dependent 6-phosphofructokinase (Trypanosoma brucei brucei) (UniProt O15648); assay: qHTS Assay to Find Inhibitors of T. brucei phosphofructokinase: hit validation (AID 492961);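 also: luminescence reports ADP formed as PFK phosphorylates fructose-6-phosphate with ATP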
# Summary of the method: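 ADP-Glo luminescence read-out of ADP formed by 1.25 nM PFK from 0.1 mM ATP and 0.5 mM F6P (TEA pH 8.0, 45 min, RT). Compounds titrated; activity normalized to no-enzyme and full-enzyme controls.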
# SC27B = assay: qHTS profiling for inhibitors of Plasmodium falciparum proliferation (AID 504749); also: nearly all actives have a fitted effect of over 60% in size; settings: P. falciparum in erythrocytes, SYBR Green DNA, 72 h; series mostly up to 12.8 µM
# Summary of the method: as §1
# [13] = measured here: cell count channel max response
# [14] = measured here: lipid channel max response
# Chain of Glucocorticoid receptor (Homo sapiens) (P04150 whole entry, looked up, the tested form may be a part): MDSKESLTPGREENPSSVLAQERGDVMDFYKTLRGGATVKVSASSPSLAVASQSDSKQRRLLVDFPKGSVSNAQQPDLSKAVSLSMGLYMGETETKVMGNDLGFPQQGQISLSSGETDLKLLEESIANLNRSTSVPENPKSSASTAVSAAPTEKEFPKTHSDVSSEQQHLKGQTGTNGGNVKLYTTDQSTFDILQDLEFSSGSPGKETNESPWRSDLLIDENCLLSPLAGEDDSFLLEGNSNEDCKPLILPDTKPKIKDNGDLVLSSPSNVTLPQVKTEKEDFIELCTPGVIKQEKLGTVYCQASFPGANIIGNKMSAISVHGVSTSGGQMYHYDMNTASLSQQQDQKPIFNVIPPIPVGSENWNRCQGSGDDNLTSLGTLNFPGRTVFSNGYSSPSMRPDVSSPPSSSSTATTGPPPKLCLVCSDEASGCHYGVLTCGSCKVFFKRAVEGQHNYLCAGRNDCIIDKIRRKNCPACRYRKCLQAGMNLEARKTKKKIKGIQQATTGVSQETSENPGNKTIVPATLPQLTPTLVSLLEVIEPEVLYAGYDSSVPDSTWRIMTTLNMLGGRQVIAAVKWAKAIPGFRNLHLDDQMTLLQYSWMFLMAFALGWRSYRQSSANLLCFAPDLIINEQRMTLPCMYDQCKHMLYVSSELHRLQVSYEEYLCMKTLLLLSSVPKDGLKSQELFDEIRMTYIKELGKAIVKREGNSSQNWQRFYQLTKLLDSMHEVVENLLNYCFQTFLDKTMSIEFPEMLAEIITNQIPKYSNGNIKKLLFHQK
# Chain of Ubiquitin carboxyl-terminal hydrolase 1 (Homo sapiens) (O94782 whole entry, looked up): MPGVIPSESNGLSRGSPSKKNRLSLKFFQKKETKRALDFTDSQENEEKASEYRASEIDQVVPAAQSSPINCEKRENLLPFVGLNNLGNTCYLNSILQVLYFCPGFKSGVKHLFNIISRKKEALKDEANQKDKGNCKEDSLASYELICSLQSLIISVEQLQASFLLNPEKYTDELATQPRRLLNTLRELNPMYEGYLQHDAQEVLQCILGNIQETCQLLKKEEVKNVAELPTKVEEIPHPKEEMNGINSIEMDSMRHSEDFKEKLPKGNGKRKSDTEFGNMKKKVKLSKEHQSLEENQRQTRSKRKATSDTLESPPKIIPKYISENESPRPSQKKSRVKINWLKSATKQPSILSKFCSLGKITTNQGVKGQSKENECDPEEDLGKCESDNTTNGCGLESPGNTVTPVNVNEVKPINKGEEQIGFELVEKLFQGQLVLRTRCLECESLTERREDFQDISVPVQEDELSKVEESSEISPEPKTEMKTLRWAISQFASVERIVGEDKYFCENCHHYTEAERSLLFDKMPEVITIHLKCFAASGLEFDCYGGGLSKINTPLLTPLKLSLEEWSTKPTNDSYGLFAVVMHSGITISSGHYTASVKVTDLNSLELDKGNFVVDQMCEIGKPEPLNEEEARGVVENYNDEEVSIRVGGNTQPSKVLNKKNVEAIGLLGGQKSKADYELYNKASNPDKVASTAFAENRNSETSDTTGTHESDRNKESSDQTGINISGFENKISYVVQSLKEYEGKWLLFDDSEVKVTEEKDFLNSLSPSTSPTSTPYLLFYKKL
# Chain of 3',5'-cyclic-AMP phosphodiesterase 4B (Homo sapiens) (Q07343 whole entry, looked up): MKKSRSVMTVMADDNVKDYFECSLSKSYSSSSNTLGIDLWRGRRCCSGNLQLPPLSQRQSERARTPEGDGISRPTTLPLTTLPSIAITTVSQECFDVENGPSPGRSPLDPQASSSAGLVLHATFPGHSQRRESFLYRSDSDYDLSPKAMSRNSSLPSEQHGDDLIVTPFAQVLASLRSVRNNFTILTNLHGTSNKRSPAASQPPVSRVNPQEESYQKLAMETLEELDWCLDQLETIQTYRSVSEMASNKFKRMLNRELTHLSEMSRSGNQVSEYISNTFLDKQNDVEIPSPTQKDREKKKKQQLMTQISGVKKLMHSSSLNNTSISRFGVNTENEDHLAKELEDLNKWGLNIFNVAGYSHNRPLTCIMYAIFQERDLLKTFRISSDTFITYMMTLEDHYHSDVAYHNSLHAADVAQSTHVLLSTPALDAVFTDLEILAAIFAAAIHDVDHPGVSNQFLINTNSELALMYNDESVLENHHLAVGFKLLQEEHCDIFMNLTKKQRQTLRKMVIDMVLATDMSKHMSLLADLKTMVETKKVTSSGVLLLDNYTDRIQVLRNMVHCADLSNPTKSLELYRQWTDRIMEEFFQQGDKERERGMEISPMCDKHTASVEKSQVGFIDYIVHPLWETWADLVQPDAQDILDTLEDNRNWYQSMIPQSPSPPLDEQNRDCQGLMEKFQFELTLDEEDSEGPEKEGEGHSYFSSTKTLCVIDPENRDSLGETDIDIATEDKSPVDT
# Chain of ATP-dependent 6-phosphofructokinase (Trypanosoma brucei brucei) (O15648 whole entry, looked up): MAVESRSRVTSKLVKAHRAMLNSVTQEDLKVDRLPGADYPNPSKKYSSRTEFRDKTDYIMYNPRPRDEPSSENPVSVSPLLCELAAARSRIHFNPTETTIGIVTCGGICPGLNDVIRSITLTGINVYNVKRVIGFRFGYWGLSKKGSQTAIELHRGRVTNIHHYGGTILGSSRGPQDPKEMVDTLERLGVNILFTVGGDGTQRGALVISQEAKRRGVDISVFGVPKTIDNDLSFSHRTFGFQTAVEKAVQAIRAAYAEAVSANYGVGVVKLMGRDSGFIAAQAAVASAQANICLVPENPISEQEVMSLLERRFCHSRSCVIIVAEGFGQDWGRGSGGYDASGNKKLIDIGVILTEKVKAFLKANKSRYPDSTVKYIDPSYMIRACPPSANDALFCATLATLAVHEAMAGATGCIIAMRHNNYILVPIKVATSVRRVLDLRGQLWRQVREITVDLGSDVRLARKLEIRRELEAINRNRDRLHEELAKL
smiles,measurement,setting,value
COC(=O)[C@@H]1[C@@H]2C[C@H]3c4[nH]c5cc(OC)ccc5c4CCN3C[C@@H]2C[C@H](OC(=O)c2cc(OC)c(OC)c(OC)c2)[C@H]1OC,outcome,[1],inactive
same,"activity change, negative = inhibition",[2],-10.5% (inactive)
same,outcome,[3],inactive
same,Potency,[4],> 20.6 µM (inactive)
same,Potency,[5],> 20.6 µM (inactive)
same,Potency,[6],inactive
same,outcome,[7],inactive
same,"activity change, negative = inhibition",[8],-6.07% (inactive)
same,max response,[8]; [13],-5.3%
same,max response,[8]; [14],-12.8%
CC[C@H](C)[C@H](N)C1=N[C@H](C(=O)N[C@@H](CC(C)C)C(=O)N[C@@H](CCC(=O)O)C(=O)N[C@@H](C(=O)N[C@H]2CCCCNC(=O)[C@@H](CC(N)=O)NC(=O)[C@@H](CC(=O)O)NC(=O)[C@@H](Cc3cnc[nH]3)NC(=O)[C@@H](Cc3ccccc3)NC(=O)[C@@H]([C@@H](C)CC)NC(=O)[C@@H](CCCN)NC2=O)[C@@H](C)CC)CS1 ({Ileψ(thiazoline)Cys}-LE[d(aIle)]K[dOrn][d(aIle)][dF][dH][dD][dN]; lactam 4-C),outcome,[1],inactive
same,"activity change, negative = inhibition",[2],1.53% (inactive)
same,outcome,[3],inactive
same,Potency,[6],inactive
same,outcome,[7],inactive
same,"activity change, negative = inhibition",[8],-0.807% (inactive)
same,max response,[8]; [13],-6.25%
same,max response,[8]; [14],-6.65%
same,Potency,[9],inactive
same,Potency,[10],inactive
same,"activity, negative = inhibition",[11]; parasite line A,0.552% (inactive)
same,"activity, negative = inhibition",[11]; parasite line B,7.07% (inactive)
same,Potency,C2A,inactive
same,Potency,CP201,inactive
same,Potency,CP238,inactive
same,Potency,CP250,inactive
same,Potency,FAB9,inactive
same,Potency,JCK,inactive
same,Potency,PC49,inactive
C[N+]1(C)CC[C@@H](OC(=O)[C@@](O)(c2ccccc2)C2CCCC2)C1,outcome,[1],inactive
same,"activity change, negative = inhibition",[2],-43.8% (active)
same,outcome,[3],inactive
same,Potency,[6],inactive
same,outcome,[7],inactive
same,"activity change, negative = inhibition",[8],-2.8% (inactive)
same,max response,[8]; [13],-7.92%
same,max response,[8]; [14],-10.3%
same,Potency,[9],inactive
O[C@H](c1cc(C(F)(F)F)nc2c(C(F)(F)F)cccc12)[C@H]1CCCCN1,outcome,[1],inactive
same,"activity change, negative = inhibition",[2],24.6% (inactive)
same,outcome,[3],inactive
same,Potency,[4],> 20.6 µM (inactive)
same,Potency,[5],> 20.6 µM (inactive)
same,Potency,[6],inactive
same,"activity change, negative = inhibition",[8],-11.8% (inactive)
same,max response,[8]; [13],-16.3%
same,max response,[8]; [14],-23.7%
same,Potency,[9],inactive
COc1ccccc1OC[C@H](O)CO,outcome,[1],inactive
same,"activity change, negative = inhibition",[2],-3.75% (inactive)
same,outcome,[3],inactive
same,Potency,[6],inactive
same,outcome,[7],inactive
same,"activity change, negative = inhibition",[8],-4.43% (inactive)
same,max response,[8]; [13],-24.7%
same,max response,[8]; [14],-36%
same,outcome,[12],inactive
same,Potency,[9],inactive
same,Potency,[10],inactive
same,"activity, negative = inhibition",[11]; parasite line A,5.68% (inactive)
same,"activity, negative = inhibition",[11]; parasite line B,4.87% (inactive)
same,Potency,C2A,inactive
same,Potency,CP201,inactive
same,Potency,CP238,inactive
same,Potency,CP250,inactive
same,Potency,FAB9,inactive
same,Potency,JCK,inactive
same,Potency,PC49,inactive
same,Potency,SC27B,inactive
CCC(=O)OCC(=O)[C@@]1(OC(=O)CC)[C@H](C)C[C@@H]2[C@@H]3[C@H]([C@@H](O)C[C@@]21C)[C@]1(C)C=CC(=O)C=C1C[C@@H]3Cl,outcome,[1],inactive
same,"activity change, negative = inhibition",[2],14% (inactive)
same,Potency,[4],0.00423 µM (active)
same,Potency,[6],inactive
same,outcome,[7],inactive
same,"activity change, negative = inhibition",[8],-4.84% (inactive)
same,max response,[8]; [13],-9.62%
same,max response,[8]; [14],-12.3%
same,outcome,[12],inactive
same,Potency,[10],inactive
same,Potency,C2A,inactive
same,Potency,CP201,inactive
